Assay outcomes (PubChem)
PLK1 PBD inh: qHTS for Inhibitors of PLK1-PDB (polo-like kinase 1 - polo-box domain): Primary Screen; Serine/threonine-protein kinase PLK1 (Homo sapiens), P53350; Plk1 PBD binding of FITC phosphopeptide, fluorescence polarization; Potency, µM, actives largely listed as inhibitors; actives 2.8% (n = 360,000); AID 720504, 2013; also: series mostly up to about 57 µM; nearly all actives have a fitted effect of over 65% in size
Sfp PPTase inh: qHTS Assay for Inhibitors of Bacillus subtilis Sfp phosphopantetheinyl transferase (PPTase); actives 3.5% (n = 310,000); Biochemical Sfp PPTase activity, qHTS; Potency, µM, hits mostly inhibitors;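 also: the enzyme is Sfp with the accession as filed and its product quenches rhodamine fluorescence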
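After 15 min at room temperature with compound, 15 nM Sfp received 5 uM rhodamine-CoA plus 12.5 uM BHQ-2-ybbR (50 mM Hepes pH 7.6, 10 mM MgCl2). Rate came from the fluorescence difference over 30 min, ex 525/em 598 nm.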
IDH1 R132H inh: qHTS for Inhibitors of mutant isocitrate dehydrogenase 1 (IDH1): qHTS | Isocitrate dehydrogenase [NADP] cytoplasmic (Homo sapiens), O75874 | IDH1-R132H enzyme, NADPH consumption, diaphorase/resazurin fluorescence | Potency, µM (highest dose often 76.6 µM), hits mostly inhibitors | actives 0.093% (n = 390,000) | AID 602179, 2012; also: nearly all actives have a fitted effect of over 65% in size
Target sequence (O75874 whole entry R132H, stated change not applied): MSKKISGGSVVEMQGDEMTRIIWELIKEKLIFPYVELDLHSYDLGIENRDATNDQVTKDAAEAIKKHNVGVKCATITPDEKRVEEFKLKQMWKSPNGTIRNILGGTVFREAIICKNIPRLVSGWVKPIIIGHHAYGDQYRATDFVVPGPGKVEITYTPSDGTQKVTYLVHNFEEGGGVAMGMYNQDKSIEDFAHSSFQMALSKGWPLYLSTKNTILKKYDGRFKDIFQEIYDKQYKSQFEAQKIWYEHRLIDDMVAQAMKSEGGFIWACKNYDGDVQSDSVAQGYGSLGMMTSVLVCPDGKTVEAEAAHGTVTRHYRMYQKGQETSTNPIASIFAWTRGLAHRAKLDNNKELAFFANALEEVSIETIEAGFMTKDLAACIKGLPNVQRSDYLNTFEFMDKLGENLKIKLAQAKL
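IDH1-R132H (0.5 ug/mL) preincubated 30 min with compound, then NADPH (0.016 mM) and alpha-KG (2 mM) added; 80 min at RT, pH 7.5. Remaining NADPH coupled via diaphorase/resazurin to fluorescence (540/590 nm); concentration-response curves normalized to no-enzyme control.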
TrxR1 inh: qHTS Assay for Inhibitors of Mammalian Selenoprotein Thioredoxin Reductase 1 (TrxR1): qHTS; Thioredoxin reductase 1, cytoplasmic (Rattus norvegicus), O89049; recombinant rTrxR1, NADPH fluorescence consumption, selenite substrate; Potency, µM (highest dose often 114 µM), hits mostly inhibitors; actives 1% (n = 390,000); AID 588453, 2011; also: nearly all actives have a fitted effect of over 65% in size
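Rat TrxR1 (90 nM in the dispensed reagent) was pre-reduced with 400 uM NADPH for 5 min at room temperature, then incubated with compound for 15 min. After 400 uM selenite was added, NADPH fluorescence (Ex 340/Em 450 nm) was followed for 8 min.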
TrxR1 substrate: qHTS Assay for Substrates of Mammalian Selenoprotein Thioredoxin Reductase 1 (TrxR1): qHTS | purified TrxR1 substrate turnover, NADPH consumption readout | Potency, µM (top dose mostly 114 µM) | AID 588456, 2011 | Thioredoxin reductase 1, cytoplasmic (Rattus norvegicus), O89049 | actives 0.01% (n = 390,000); also: nearly all actives have a fitted effect of over 50% in size
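Rat TrxR1, dispensed at 90 nM, was prereduced with 400 uM NADPH (final) for 5 min at ~22 deg C, then incubated with compound 15 min before 400 uM selenite. A first-read NADPH fluorescence drop versus no-compound background flagged substrates.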
VDR inhibitor: Inhibitors of the vitamin D receptor (VDR): qHTS. AID 504847, 2011. VDR-SRC2-3 peptide fluorescence polarization, 2 h. Potency, µM, most hits filed as inhibitors. actives 0.93% (n = 400,000)
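Reagent solutions, kept cold and dark, are dispensed first; compounds are then pinned in at 23 nl, plates briefly spun, and incubated 2 h at ambient temperature. Inhibition of VDR–SRC2-3 peptide binding is read by fluorescence polarization.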
Each line names hits and unclear results; the compound was inactive in the other large screens; ! = a repeat was not active. A selection: hits, their analogues and other compounds. The true share with any hit is near 5.2%. Calls follow the shape of the dose curve; as a rule, active = well fitted curve in the direction sought with a large enough effect; inconclusive = small, poorly fitted or top-dose-only effect, or another doubt; inactive = no such curve, though single readings can be large; an effect the other way counts as inactive or inconclusive.

COc1ccc(C(=O)Nc2ccc3ccccc3c2)cc1	none
CC1Cc2ccccc2N1C(=O)CSc1nnc(NC(=O)Cc2cccs2)s1 (configuration not stated)	PLK1 PBD inh 30µM
CCNC1=C(Cl)C(=O)c2ccccc2C1=O	none
S=c1[nH]c(-c2ccccc2)cs1	PLK1 PBD inh 21µM, Sfp PPTase inh 79µM, VDR inhibitor inconclusive
C[C@@H]1CCCCO[C@H](CN(C)Cc2ccc(C(=O)O)cc2)[C@@H](C)CN([C@H](C)CO)C(=O)c2cc(NC(=O)CCC(F)(F)F)ccc2O1	none (no result: Sfp PPTase inh, TrxR1 inh, TrxR1 substrate, VDR inhibitor)
CC(C)CC1=C/C(=C/c2ccc(-c3ccccc3)o2)C(=O)O1	PLK1 PBD inh 11µM, Sfp PPTase inh inconclusive, TrxR1 inh inconclusive, VDR inhibitor inconclusive
CCCS(=O)(=O)c1ncc(Cl)c(C(=O)Nc2ccc(S(=O)(=O)Nc3ncccn3)cc2)n1	PLK1 PBD inh inconclusive, TrxR1 inh 45µM, VDR inhibitor 22µM
CCc1nc(NCCO)c(C#N)c2c1CSC(C)(C)C2	Sfp PPTase inh 71µM
CC(C)(C)S(=O)N1Cc2cc(C(=O)NCc3ccc(Oc4ccccc4)cc3)nc(-c3cccc(-c4cc5ccccc5o4)c3)c2[C@@H]1CCO (some centres not stated)	none (no result: Sfp PPTase inh, IDH1 R132H inh, TrxR1 inh, TrxR1 substrate, VDR inhibitor)
O=C1C(Cl)=C(N2CCOCC2)C(=O)N1c1ccccc1Cl	VDR inhibitor 45µM
NC(=O)c1cc[n+](CC(=O)c2ccc(NC(=O)c3ccccc3)cc2)cc1	PLK1 PBD inh 23.8µM, VDR inhibitor inconclusive
COc1cc(C(=O)NCC(=O)N/N=C/c2cccs2)cc(OC)c1OC	none
COc1cc(OC)cc(C(=O)N[C@H](C(=O)OCC(=O)c2ccc(C)c([N+](=O)[O-])c2)C(C)C)c1	none (no result: Sfp PPTase inh)
O=c1c(C(c2nnnn2C2CCCCC2)N2CCCCC2)coc2ccc(Cl)cc12 (configuration not stated)	TrxR1 inh 28µM
O=c1cc(-c2ccccc2)oc2cc(O[C@@H]3O[C@H](CO)[C@@H](O)[C@H](O)[C@H]3O)c(O)c(O)c12	Sfp PPTase inh 50.1µM (no result: PLK1 PBD inh, IDH1 R132H inh, TrxR1 inh, TrxR1 substrate, VDR inhibitor)
Brc1ccc(CSc2nnc(-c3ccccn3)n2Cc2ccco2)cc1	none
CCn1c(COc2ccccc2)nnc1SCC(=O)NC1CC1	none
CNc1ccccc1C(=O)OCC(=O)N(CCOC)c1c(N)n(CC(C)C)c(=O)[nH]c1=O	TrxR1 inh inconclusive (no result: Sfp PPTase inh)
O=C(CSc1nnc(-c2cnccn2)n1Cc1ccco1)c1ccccc1	TrxR1 inh 56.2µM
CCOC(=O)c1c(C)c(C(=O)NCCc2ccc(OC)cc2)c(C)n1CC	none (no result: PLK1 PBD inh, Sfp PPTase inh)
COC(=O)CC1(C(=O)OC)Nc2cc(Cl)c(Cl)cc2S(=O)(=O)N1O (configuration not stated)	PLK1 PBD inh 9.47µM (no result: Sfp PPTase inh, TrxR1 inh, TrxR1 substrate, VDR inhibitor)
Cc1ccc(S(=O)(=O)N2CCN(c3ccnc(-c4cccs4)n3)CC2)cc1	none (no result: PLK1 PBD inh, Sfp PPTase inh, IDH1 R132H inh)
CCc1cc2c(=O)n(Cc3ccco3)c(SCC(=O)NC3CCS(=O)(=O)C3)nc2s1 (configuration not stated)	Sfp PPTase inh 32µM, TrxR1 inh inconclusive
O=C(O)CCC(=O)Nc1sc2c(c1C(=O)Nc1cccc3ccccc13)CCCCC2	Sfp PPTase inh 50.1µM, VDR inhibitor inconclusive
CC(C)NC(=O)Nc1ccc2c(c1)CC(=O)N([C@@H](C)CO)C[C@H](C)[C@@H](CN(C)C(=O)NC1CCCCC1)O2	VDR inhibitor 89µM (no result: Sfp PPTase inh)
CC(=O)NCCc1nc2ccccc2n1CCOc1ccccc1	PLK1 PBD inh 24µM
CC(=O)c1cccc(NC(=O)N2CCCC2C(=O)Nc2ccc3c(c2)OCO3)c1 (configuration not stated)	PLK1 PBD inh 30µM
